# Measured values as given in PubChem BioAssay AID1159580 (chemical genetic matrix, 2015).
# The campaign covered roughly 5,500 compounds. About 2,000 (36%) were called active. Inconclusive results (about 18%) are left out. The list shows a part of the results. Values without a mark were called inactive. Rule as the data show it: active = normalized growth mostly below about 0.91 (no sharp cut-off); inconclusive = no clear call, values can overlap the other calls; inactive = mostly above about 0.92.
# Assay: chemical genetic growth profiling, strain panel (AID 1159580);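 also: tested at 20 µM; growth read once vehicle control cultures reached saturation at 30 °C; 1 = growth at the plate median or of vehicle wells; lower values mean less growth of the strain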
# Conditions: S. cerevisiae deletion strains, growth OD
structure (smiles),measurement,setting,value
O=c1cc(C(F)(F)F)[nH]c2c(Cl)cccc12,normalized growth,"locus YAL013W, strain DEP1, stronger effect = lower value",0.884 (active)
same,normalized growth,"locus YBR229C, strain ROT2, stronger effect = lower value",0.816 (active)
same,normalized growth,"locus YDL101C, strain DUN1, stronger effect = lower value",0.883 (active)
same,normalized growth,"locus YDR150W, strain NUM1, stronger effect = lower value",0.86
same,normalized growth,"locus YEL061C, strain CIN8, stronger effect = lower value",0.886 (active)
same,normalized growth,"locus YGR078C, strain PAC10, stronger effect = lower value",0.813 (active)
same,normalized growth,"locus YGR229C, strain SMI1, stronger effect = lower value",0.929 (active)
same,normalized growth,"locus YHR030C, strain SLT2, stronger effect = lower value",0.847
same,normalized growth,"locus YHR087W, strain rtc3, stronger effect = lower value",0.831 (active)
same,normalized growth,"locus YJR043C, strain POL32, stronger effect = lower value",0.905 (active)
same,normalized growth,"locus YJR075W, strain HOC1, stronger effect = lower value",0.779 (active)
same,normalized growth,"locus YLR039C, strain RIC1, stronger effect = lower value",0.846
same,normalized growth,"locus YLR058C, strain SHM2 (second series), stronger effect = lower value",0.84 (active)
same,normalized growth,"locus YLR085C, strain ARP6, stronger effect = lower value",0.827
same,normalized growth,"locus YLR262C, strain YPT6, stronger effect = lower value",0.847
same,normalized growth,"locus YML094W, strain GIM5, stronger effect = lower value",0.938
same,normalized growth,"locus YMR219W, strain ESC1, stronger effect = lower value",0.831 (active)
same,normalized growth,"locus YMR263W, strain SAP30, stronger effect = lower value",0.844 (active)
same,normalized growth,"locus YNL153C, strain GIM3, stronger effect = lower value",0.86 (active)
same,normalized growth,"locus YNL298W, strain CLA4 (second series), stronger effect = lower value",0.902
same,normalized growth,"locus YNL322C, strain KRE1, stronger effect = lower value",0.863 (active)
same,normalized growth,"locus YNR030W, strain Alg12, stronger effect = lower value",0.919
same,normalized growth,"locus YOL006C, strain TOP1, stronger effect = lower value",0.913
same,normalized growth,"locus YPL055C, strain LGE1, stronger effect = lower value",0.823 (active)
same,normalized growth,"locus YPL241C, strain CIN2, stronger effect = lower value",0.935
same,normalized growth,"locus YPR135W, strain CTF4, stronger effect = lower value",0.874
